Consider twelve compounds from PubChem BioAssay (Tox21).

Assay [1] in a line: Nuclear factor erythroid 2-related factor 2/antioxidant responsive element (Nrf2/ARE) small molecule agonists: qHTS cell viability counter screen in human keratinocytes (AID 1919968; active = well fitted curve in the direction sought with a large enough effect in the repeat runs; an effect the other way counts as inactive or inconclusive; note: nearly all actives have a fitted effect of over 55% in size; note: potency is the fitted concentration of half-maximal effect). Put shortly:
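Stably transfected HaCaT (KeratinoSens), 1,500/well. Test agents in DMSO were applied for 23 h, 37 C/5% CO2. CellTiter-Fluor was incubated 1 h before the fluorescence read.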
Background: Quantitative high-throughput screening tests each substance at several concentrations.

Assay [2] can be described thus: Nuclear factor erythroid 2-related factor 2/antioxidant responsive element (Nrf2/ARE) small molecule agonists: luciferase reporter gene qHTS assay in human keratinocytes (AID 1919969; note: nearly all actives have a fitted effect of over 35% in size). (In general: Reporter assays use an easily measured gene product as a stand-in for the process of interest.)
Assay [3] concerns the target Gonadotropin-releasing hormone receptor (Homo sapiens) (UniProt P30968). In words: Human gonadotropin-releasing hormone receptor (GnRHR) small molecule agonists, calcium flux assay in GnRHR-HEK293 cells (AID 1920063). Note: nearly all actives have a fitted effect of over 35% in size. Note: potency is the fitted concentration of half-maximal effect. Put shortly: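 Stable human GnRHR HEK293 line. 18 h plating, then calcium dye for 1 h at 37 C. Agonist-mode compound addition from DMSO stocks; fluorescence monitored 3 min.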
Background: Calcium assays in cells follow changes in intracellular calcium, usually with a dye or a luminescent sensor.

For assay [4], the target named is KiSS-1 receptor (Homo sapiens) (UniProt Q969F8). Put plainly: Human kisspeptin (KISS1R) small molecule agonists, calcium flux assay in KISS1R-HEK293 cells (AID 1920064; active = well fitted curve in the direction sought with a large enough effect in the repeat runs; an effect the other way counts as inactive or inconclusive). Put shortly: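 After overnight (18 h) culture at 37 C/5% CO2, human KISS1R-HEK293 cells received calcium dye for 1 h, then test compound; emission at 540 nm (excitation 480 nm) was tracked for 3 min.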

The nature of assay [5]: G protein-coupled receptor (GPCR) small molecule agonists, calcium flux assay: HEK293 wild type cell line counter screen (AID 1920065). The essentials:
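Following 18 h incubation at 37 C/5% CO2, plates got calcium dye for 1 h; compounds, ATP or DMSO were then pinned in and fluorescence followed kinetically (480/540 nm).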

Assay [6] is described as follows: p53 small molecule agonists, cell-based qHTS assay with human liver microsomes: qHTS cell viability counter screen (AID 1963579). Note: nearly all actives have a fitted effect of over 45% in size. Put shortly:
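Cytotoxicity counter screen: p53RE-bla, 4,000 cells/well; 5 h settle, 37 C/5% CO2; cpd + HLM 0.5 mg/mL + NADPH 0.5 mg/mL (final); 16 h, 37 C; CellTiter-Glo, 30 min RT, luminescence.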

Assay [7] is described as follows: p53 small molecule agonists, cell-based qHTS assay with rat liver microsomes: qHTS cell viability counter screen (AID 1963580). Note: nearly all actives have a fitted effect of over 45% in size. The essentials: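 After the beta-lactamase ratio was read, CellTiter-Glo was added to the same wells and luminescence measured at 30 min; cells had been treated 16 h at 37 C with compounds, rat liver microsomes and NADPH (0.5 mg/mL final each).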

The target in assay [8] is 5-hydroxytryptamine receptor 2A (Homo sapiens) (UniProt P28223). In words: 5-hydroxytryptamine receptor 2A (HTR2A) small molecule antagonists, cell-based qHTS assay (AID 1963586). Note: nearly all actives have a fitted effect of over 45% in size. Note: potency is the fitted concentration of half-maximal effect. The essentials:
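CHO cells stably expressing human HTR2A were plated for 18 h at 37 C, then loaded with calcium dye for 1 h. Compounds were preincubated 5 min at room temperature before DOI (4 nM solution) was added. Kinetic fluorescence was read for 3 min.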

Assay [9] shares this target. In words: 5-hydroxytryptamine receptor 2A (HTR2A) small molecule agonists, cell-based qHTS assay (AID 1963587). Note: nearly all actives have a fitted effect of over 30% in size. The essentials: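 CHO cells stably expressing human HTR2A, plated 18 h, loaded with calcium dye 1 h at 37 C. Agonist mode: compounds added and intracellular calcium fluorescence recorded kinetically for 2 min at 1 sec intervals.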
Assay [10] deals with Muscarinic acetylcholine receptor M1 (Homo sapiens) (UniProt P11229). Put plainly: Cholinergic receptor muscarinic 1 (CHRM1) small molecule antagonists, cell-based qHTS assay (AID 1963588). Note: nearly all actives have a fitted effect of over 40% in size. Put shortly:
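Compounds were tested at 15 concentrations in three independent runs. Dye-loaded CHRM1-CHO cells were exposed 5 min at room temperature before stimulation by acetylcholine added at 50nM. Intracellular calcium was read kinetically on FDSS for 3 min.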

The target is the same in assay [11]. Put plainly: Cholinergic receptor muscarinic 1 (CHRM1) small molecule agonists, cell-based qHTS assay (AID 1963589). Note: nearly all actives have a fitted effect of over 35% in size. The essentials: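 Kinetic fluorescence (1 s intervals) of calcium-sensitive dye in human M1 CHO cells after compound addition; cells pre-incubated 18 h at 37 C/5% CO2 and dye-loaded 1 h.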
The nature of assay [12]: cAMP Responsive Elements (CRE) small molecule agonists, cell-based qHTS assay (AID 1963590). The essentials:
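Test agents in DMSO were incubated 3 h at 37 C/5% CO2 with CRE-bla HEK 293T cells seeded 18 h earlier; LiveBLAzer B/G FRET substrate was added and read after 2 h at room temperature.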

Assay [13] is described as follows: cAMP Responsive Elements (CRE) small molecule antagonists, cell-based qHTS assay (AID 1963591; active = well fitted inhibition curve with a large enough effect in the signal ratio in the repeat runs, not every such curve was filed as active; the % refers to the signal ratio). The essentials:
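Reporter line CRE-bla HEK 293T in dialyzed-FBS DMEM; cells preincubated 18 h, treated 3 h with compound plus NKH477 (0.25 uM final); LiveBLAzer FRET, 2 h RT.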

The target of assay [14] is Beta-2 adrenergic receptor (Homo sapiens) (UniProt P07550). In words: Adrenergic beta2 receptor (ADRB2) small molecule antagonists, cell-based qHTS assay (AID 1963592). Note: series mostly up to about 92 µM; nearly all actives have a fitted effect of over 50% in size. The essentials:
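Assay format: CHO-ADRB2 cells, 18-20hr seeding at 37C/5% CO2, then compound plus 1nM isoproterenol agonist mix for 0.5hr RT. Homogeneous time-resolved fluorescence cAMP detection after 1hr, expressed as 665/615 nm ratio.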

The target in assay [15] is D(2) dopamine receptor (Homo sapiens) (UniProt P14416). In words: Dopamine D2 receptor (DRD2) small molecule agonists, cell-based qHTS assay (AID 1963594). Note: nearly all actives have a fitted effect of over 35% in size. The essentials: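 HEK293 cells stably expressing human DRD2, pre-treated with PDE inhibitor Ro20-1724 (0.1 mM final) and compound 10 min at room temperature, then stimulated with NKH477 (200nM […]) for 30 min. cAMP read by HTRF (665/620 nm).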

Assay [16] has the same target. In words: Dopamine D2 receptor (DRD2) small molecule antagonists, cell-based qHTS assay (AID 1963595; active = well fitted inhibition curve with a large enough effect in the signal ratio in the repeat runs, with a control signal flat; the % refers to the signal ratio). Put shortly:
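Human DRD2 antagonist qHTS measuring cAMP by HTRF. The cells are exposed to compound for 10 min, then to NKH477 (200 nM) and quinpirole (12 nM) for 30 min at RT, with Ro20-1724 (0.1 mM) present throughout.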

Assay [17] in a line: p53 small molecule agonists, cell-based qHTS assay: qHTS cell viability counter screen (AID 1963581). Note: nearly all actives have a fitted effect of over 45% in size. Put shortly: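 qHTS counter screen: 16 h compound exposure at 37 C of p53RE-bla HCT-116 cells (4,000 per well, seeded 5 h prior), cell viability by ATP luminescence.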
The target of assay [18] is Beta-2 adrenergic receptor (Homo sapiens) (UniProt P07550). Put plainly: Adrenergic beta2 receptor (ADRB2) small molecule agonists, cell-based qHTS assay (AID 1963593).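 Note: CHO cells stably overexpressing human ADRB2.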 The essentials:
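CHO cells stably over-expressing ADRB2 were plated overnight at 37C, then dosed with compounds plus a stimulation mix containing 100uM IBMX and 25uM Ro-20-1724 for 0.5hr at room temperature. cAMP was measured by HTRF competition, 1hr.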

Values without a mark were called inactive. Inconclusive results are not listed. The source made the active and inactive calls. Unless noted, calls come from the whole dose curve.
% is set by controls: 0 for no effect and ±100 for the full control effect.

Sequence of KiSS-1 receptor (Homo sapiens) (Q969F8 whole entry, looked up): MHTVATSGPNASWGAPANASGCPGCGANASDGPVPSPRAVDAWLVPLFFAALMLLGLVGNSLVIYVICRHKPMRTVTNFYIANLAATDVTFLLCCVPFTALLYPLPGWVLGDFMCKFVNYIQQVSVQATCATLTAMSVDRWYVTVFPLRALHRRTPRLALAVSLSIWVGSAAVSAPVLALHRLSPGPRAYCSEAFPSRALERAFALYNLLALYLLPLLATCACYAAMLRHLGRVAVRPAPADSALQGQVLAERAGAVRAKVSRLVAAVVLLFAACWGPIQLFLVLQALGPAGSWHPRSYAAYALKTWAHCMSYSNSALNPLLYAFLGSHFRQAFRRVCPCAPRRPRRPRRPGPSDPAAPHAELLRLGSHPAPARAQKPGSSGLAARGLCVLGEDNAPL
Sequence of Gonadotropin-releasing hormone receptor (Homo sapiens) (P30968 whole entry, looked up): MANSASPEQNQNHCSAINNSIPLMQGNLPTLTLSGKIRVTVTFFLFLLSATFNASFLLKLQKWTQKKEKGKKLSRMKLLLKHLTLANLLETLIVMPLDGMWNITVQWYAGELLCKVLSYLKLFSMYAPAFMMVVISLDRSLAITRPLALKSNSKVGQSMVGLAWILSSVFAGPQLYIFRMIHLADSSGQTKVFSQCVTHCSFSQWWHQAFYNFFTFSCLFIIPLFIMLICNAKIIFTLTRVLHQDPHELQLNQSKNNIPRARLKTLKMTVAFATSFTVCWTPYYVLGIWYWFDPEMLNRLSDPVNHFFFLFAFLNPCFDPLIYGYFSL
Sequence of D(2) dopamine receptor (Homo sapiens) (P14416 whole entry, looked up): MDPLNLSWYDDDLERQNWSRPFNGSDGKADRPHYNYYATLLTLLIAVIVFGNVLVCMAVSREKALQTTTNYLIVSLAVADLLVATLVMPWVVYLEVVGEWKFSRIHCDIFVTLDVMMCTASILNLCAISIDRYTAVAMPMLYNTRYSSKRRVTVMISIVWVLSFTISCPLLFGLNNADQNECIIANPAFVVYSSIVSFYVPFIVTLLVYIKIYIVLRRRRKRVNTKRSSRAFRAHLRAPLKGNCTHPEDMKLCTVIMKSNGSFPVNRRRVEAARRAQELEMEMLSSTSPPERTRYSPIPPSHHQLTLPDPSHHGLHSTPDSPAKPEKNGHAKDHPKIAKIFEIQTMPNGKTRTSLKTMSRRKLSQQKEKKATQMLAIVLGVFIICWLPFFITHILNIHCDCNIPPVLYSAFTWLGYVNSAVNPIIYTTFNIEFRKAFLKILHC
Sequence of Beta-2 adrenergic receptor (Homo sapiens) (P07550 whole entry, looked up): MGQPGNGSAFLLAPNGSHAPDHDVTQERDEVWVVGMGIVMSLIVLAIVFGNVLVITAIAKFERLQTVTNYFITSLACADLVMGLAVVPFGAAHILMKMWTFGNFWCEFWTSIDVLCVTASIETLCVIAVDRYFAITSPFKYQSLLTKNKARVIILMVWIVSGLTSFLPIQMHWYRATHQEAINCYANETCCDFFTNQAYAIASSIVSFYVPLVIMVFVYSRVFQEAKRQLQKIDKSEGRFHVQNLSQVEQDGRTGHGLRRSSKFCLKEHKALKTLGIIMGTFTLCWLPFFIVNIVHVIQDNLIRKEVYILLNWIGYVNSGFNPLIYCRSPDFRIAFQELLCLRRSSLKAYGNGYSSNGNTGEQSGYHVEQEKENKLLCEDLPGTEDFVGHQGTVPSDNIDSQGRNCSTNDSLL
Sequence of 5-hydroxytryptamine receptor 2A (Homo sapiens) (P28223 whole entry, looked up): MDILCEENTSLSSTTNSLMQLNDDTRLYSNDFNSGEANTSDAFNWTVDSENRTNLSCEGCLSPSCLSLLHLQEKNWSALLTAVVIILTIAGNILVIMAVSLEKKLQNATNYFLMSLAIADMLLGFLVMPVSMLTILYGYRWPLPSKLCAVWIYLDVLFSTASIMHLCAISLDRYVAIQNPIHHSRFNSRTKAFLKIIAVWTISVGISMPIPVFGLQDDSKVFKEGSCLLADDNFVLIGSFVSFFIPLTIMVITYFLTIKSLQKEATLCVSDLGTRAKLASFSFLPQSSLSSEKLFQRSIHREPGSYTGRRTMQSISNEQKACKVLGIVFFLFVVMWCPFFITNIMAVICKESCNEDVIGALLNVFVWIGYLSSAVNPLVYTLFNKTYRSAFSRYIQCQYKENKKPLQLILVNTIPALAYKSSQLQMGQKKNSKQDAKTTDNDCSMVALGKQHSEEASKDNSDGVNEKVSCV
Sequence of Muscarinic acetylcholine receptor M1 (Homo sapiens) (P11229 whole entry, looked up): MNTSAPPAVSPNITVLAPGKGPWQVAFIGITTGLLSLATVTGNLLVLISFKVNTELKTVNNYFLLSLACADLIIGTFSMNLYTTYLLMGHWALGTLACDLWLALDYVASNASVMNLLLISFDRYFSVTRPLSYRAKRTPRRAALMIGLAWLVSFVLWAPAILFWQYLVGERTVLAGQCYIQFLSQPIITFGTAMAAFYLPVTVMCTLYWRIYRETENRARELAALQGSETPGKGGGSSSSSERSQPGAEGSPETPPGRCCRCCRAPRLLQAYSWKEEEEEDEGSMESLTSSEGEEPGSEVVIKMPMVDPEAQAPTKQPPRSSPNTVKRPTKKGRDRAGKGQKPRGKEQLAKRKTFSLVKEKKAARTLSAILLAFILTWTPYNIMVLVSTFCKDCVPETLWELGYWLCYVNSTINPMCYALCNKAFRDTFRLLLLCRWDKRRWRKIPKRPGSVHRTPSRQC

As for `O=C1CCCCC1C1CCCCC1` (stereo not drawn), the Potency entry in [1], in [2], in assay [3], in assay [4], in assay [5] and in assay [6] was “inactive” in each case. The Potency entry in assay [7], in assay [8], in assay [9], in assay [10], in [11] and in [12] was “inactive” each time. The Potency entry in assay [13], in assay [14], in assay [15] and in assay [16] was “inactive” each time.
With `NNC(=O)CP(=O)(c1ccccc1)c1ccccc1`, the Potency entry in [1], in assay [2], in assay [3], in [4], in assay [5] and in [6] was “inactive” each time. Also, the Potency entry in assay [7], in [17], in [10], in assay [11], in assay [13] and in [14] was “inactive” each time. Besides, the Potency result in assay [15] and in assay [16] was “inactive” throughout.
In the case of `CC(=O)OCC(CCn1cnc2cnc(N)nc21)COC(C)=O`, the Potency result in assay [1], in assay [2], in assay [3], in assay [4], in assay [5] and in assay [6] was “inactive” in each case. For the same compound, the Potency result in assay [7], in assay [17], in assay [13], in assay [14], in [18] and in assay [15] was “inactive” throughout. The Potency result in [16] is “inactive”.
Turning to `CCCC(=O)O[C@]1(C(=O)COC(=O)CC)CC[C@H]2[C@@H]3CCC4=CC(=O)CC[C@]4(C)[C@H]3[C@@H](O)C[C@@]21C`, the results for the activity change, negative = cytotoxicity in [1], in assay [6] and in assay [7] were -1.05% [at 19 µM], 0.226% [at 13.5 µM] and 1.95% [at 13.5 µM], respectively. In assay [2], the activity, positive = activation was -4.28% [at 19 µM]. Further, in [3], the activity change was 1.71% [at 11.8 µM, hits give high values]. In addition, the activation is -0.661% [at 15.8 µM] in [4]; -0.97% [at 11.8 µM] in [5]; 1.9% [at 15.9 µM] in assay [9]; 5.7% [at 15.8 µM] in [11]; 3.82% [at 19 µM] in assay [15]. Besides, the activity, negative = inhibition in assay [8] was -43.5% [at 12.7 µM]; in [10] it was 0.329% [at 12.6 µM]. Further, the activity change, negative = inhibition in [14] is 0.289% [at 19 µM]; in assay [16] it was -0.509% [at 18.9 µM].
As for `O=C(Cl)c1c(Cl)cccc1Cl`, the Potency result in assay [1], in assay [2], in [3], in assay [4], in assay [5] and in assay [6] was “inactive” in each case. Further, the Potency entry in assay [7], in assay [8], in assay [9], in assay [10], in assay [11] and in assay [12] was “inactive” in each case. The Potency result in [13], in assay [14], in assay [18], in assay [15] and in assay [16] was “inactive” throughout.
Consider `O=C(N[C@@H](c1ccccc1)[C@@H]1CCCCN1)c1cccc(C(F)(F)F)c1Cl`, for which the Potency in assay [1] is 43.3 µM (active); in [3] it was 38.9 µM (active). The Potency entry in assay [2], in assay [4], in assay [5], in assay [6], in [7] and in assay [17] was “inactive” throughout. Also, the Potency entry in assay [10], in [11], in assay [14], in [15] and in assay [16] was “inactive” throughout.
As for `Cc1onc(-c2ccccc2)c1-c1ccc(S(N)(=O)=O)cc1`, the Potency result in [1], in assay [2], in assay [3], in [4], in [5] and in [6] was “inactive” throughout. In addition, the Potency result in assay [7], in assay [17], in [12], in [13], in assay [14] and in assay [18] was “inactive” throughout. Further, the Potency entry in assay [15] and in assay [16] was “inactive” in each case.
For `C[C@H](CCC(=O)O)[C@H]1CC[C@H]2[C@@H]3C(=O)C[C@@H]4CC(=O)CC[C@]4(C)[C@H]3CC(=O)[C@]12C`, the Potency entry in assay [1], in assay [2], in [3], in assay [4], in assay [5] and in assay [6] was “inactive” throughout. Moreover, the Potency result in assay [7], in [8], in [9], in [10], in assay [11] and in assay [14] was “inactive” in each case. Besides, the Potency result in assay [18], in assay [15] and in assay [16] was “inactive” in each case.
For the compound `COC(=O)CCSCCC(=O)OC`, the Potency entry in assay [1], in [2], in assay [3], in assay [4], in assay [5] and in assay [6] was “inactive” each time. Further, the Potency result in assay [7], in assay [8], in [9], in [10], in [11] and in assay [12] was “inactive” throughout. Further, the Potency entry in assay [13], in [14], in assay [18], in [15] and in assay [16] was “inactive” throughout.
In the case of `CN(Cc1ccc(C(C)(C)C)cc1)Cc1cccc2ccccc12`, the Potency in assay [1] is 11.9 µM (active). In addition, the Potency entry in [2], in [3], in [4], in assay [5], in assay [6] and in assay [7] was “inactive” each time. In addition, the Potency entry in assay [17], in assay [13], in [14], in assay [18], in assay [15] and in [16] was “inactive” each time.
In the case of `COC=O`, the activity change, negative = cytotoxicity was -1.85% [at 8.39 µM] in [1], -1.32% [at 5.99 µM] in assay [6] and 1.32% [at 5.99 µM] in [7]. In addition, the activity, positive = activation in assay [2] was -9.06% [at 8.39 µM]. Besides, the activity change in [3] is -1.66% [at 5.22 µM, hits give high values]. Besides, the activation in assay [4] was -0.791% [at 6.97 µM]; in [5], 2.54% [at 5.23 µM]; in assay [9], -0.022% [at 7.02 µM]; in [11], -0.541% [at 6.97 µM]; in assay [15], -14.1% [at 8.39 µM]. Moreover, the Potency in [8] is 3.09 µM (active). Also, the activity, negative = inhibition in assay [10] is 1.52% [at 5.58 µM]. In addition, the activity change, negative = inhibition in [14] was 14.4% [at 8.39 µM]; in [16], -12.2% [at 8.38 µM].
`CC(C)(CO)C(O)C(=O)NCCCO` (stereo not drawn): the Potency entry in assay [1], in assay [2], in [3], in assay [4], in assay [5] and in assay [6] was “inactive” in each case. The Potency result in assay [7], in assay [17], in assay [12], in [13], in assay [14] and in [15] was “inactive” in each case. The Potency entry in assay [16] is “inactive”.
